Source: PubChem
Many of the other results were omitted from the sample, so hits are more common in it than they were.
IDH1 R132H inh – human IDH1 R132H inhibition | O75874 | IDH1-R132H enzyme, NADPH consumption, diaphorase/resazurin fluorescence | Potency, µM (highest dose often 76.6 µM), for inactives: at the highest dose activity change, negative = inhibition, hits mostly inhibitors | actives 0.093% (n = 390,000) | AID 602179; note: potency is the fitted concentration of half-maximal effect; % is set by controls: 0 for no effect and ±100 for the full control effect; nearly all actives have a fitted effect of over 65% in size
Target sequence (O75874 whole entry R132H, stated change not applied): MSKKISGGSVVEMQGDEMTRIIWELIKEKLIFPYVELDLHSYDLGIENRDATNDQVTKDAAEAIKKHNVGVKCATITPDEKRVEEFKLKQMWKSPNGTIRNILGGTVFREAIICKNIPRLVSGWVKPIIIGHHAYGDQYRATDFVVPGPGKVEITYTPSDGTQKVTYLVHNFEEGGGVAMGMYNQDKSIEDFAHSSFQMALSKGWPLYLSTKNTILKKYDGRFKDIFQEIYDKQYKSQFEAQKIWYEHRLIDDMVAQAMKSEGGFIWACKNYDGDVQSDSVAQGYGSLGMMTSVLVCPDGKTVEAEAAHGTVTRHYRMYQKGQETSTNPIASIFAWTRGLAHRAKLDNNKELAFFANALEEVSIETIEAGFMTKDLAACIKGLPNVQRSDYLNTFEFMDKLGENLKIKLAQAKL
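IDH1-R132H (0.5 ug/mL dispensed) in pH 7.5 Tris buffer was preincubated 30 min with compound, then given a substrate mix of 0.016 mM NADPH and 2 mM alpha-KG for 80 min at room temperature; remaining NADPH was read by diaphorase/resazurin fluorescence.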
RGS4 inh – inhibitors of human regulator of G protein signaling 4 | Transcreener GDP fluorescence polarization, RGS4-accelerated GTP hydrolysis | Potency, µM (doses to about 114 µM), inactives show top-dose activity change, negative = inhibition, hits mostly inhibitors | actives 0.039% (n = 390,000) | AID 504845; note: potency is the fitted concentration of half-maximal effect; % is set by controls: 0 for no effect and ±100 for the full control effect; nearly all actives have a fitted effect of over 75% in size
Target sequence (P49798 whole entry, looked up): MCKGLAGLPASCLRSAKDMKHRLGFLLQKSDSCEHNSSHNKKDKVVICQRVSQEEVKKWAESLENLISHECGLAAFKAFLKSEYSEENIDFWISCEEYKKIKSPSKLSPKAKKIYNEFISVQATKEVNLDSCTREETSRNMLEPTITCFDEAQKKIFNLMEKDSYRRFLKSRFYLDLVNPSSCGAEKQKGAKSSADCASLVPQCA
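MLSMR compounds (23 nl, pin-transferred) preincubated 10 min at room temperature with a 500nM (2x) first reagent, then RGS4 at 900nM (2x) plus Transcreener GDP mix added; fluorescence polarization (620/688 nm) read before and after 90 min at 30 °C.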
ClpP mod – qHTS Assay for Activators of ClpP; ATP-dependent Clp protease proteolytic subunit (Bacillus subtilis (strain 168)), P80244; purified B. subtilis ClpP, FRET peptide cleavage, 20 min; Potency, µM (series often up to 57.5 µM), inactives show top-dose activity change, negative = active; actives 1.9% (n = 340,000); AID 651965, 2013; active = well fitted falling curve with a large enough effect; inconclusive = small, poorly fitted or top-dose-only effect; inactive = no such curve, though single readings can be large or run the other way; note: potency is the fitted concentration of half-maximal effect; the source files actives as falling curves though it sought activators and does not explain the sign; nearly all actives have a fitted effect of over 65% in size
Target sequence (P80244 whole entry, looked up): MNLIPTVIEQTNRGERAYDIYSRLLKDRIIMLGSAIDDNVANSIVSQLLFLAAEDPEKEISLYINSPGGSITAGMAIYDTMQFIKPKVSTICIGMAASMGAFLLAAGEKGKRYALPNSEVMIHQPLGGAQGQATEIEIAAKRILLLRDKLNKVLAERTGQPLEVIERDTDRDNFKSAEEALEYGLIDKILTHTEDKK
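Buffer: 100 mM Tris/HCl pH8, 100 mM KCl, 0.05% low protease BSA, 2.5% glycerol, 0.01% Tween-20. ClpP 10 microg/mL final; 20 min RT; delta FRET normalized to ADEP and DMSO controls.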
LDHA inh – LDHA (human) enzyme inhibition | purified LDHA, NADH/diaphorase-resazurin fluorescence; hits give low values | activity change, % (values are at about 110 or 230 µM) | actives 0.15% (n = 480,000); in the data active = activity change below about -30%; inconclusive = mostly about -25% to -30%;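 note: plate controls were DMSO wells for no effect and wells without enzyme for full effect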
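Human LDH5 at 2 nM final in Tris HCl pH 7.4 with 0.06 mM NADH and 0.2 mM pyruvate, reacted 5 minutes at room temperature. Remaining NADH coupled via diaphorase/resazurin; resorufin fluorescence read at 0 and 20 minutes, normalized to enzyme-free and DMSO wells.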
ASM inhibitor – inhibitors of human secretory acid sphingomyelinase; P17405; placental ASM, HMU-PC fluorogenic substrate, 60 min; Potency, µM (top dose mostly 57.5 µM), inactives show at the top dose activity change, negative = inhibition, hits mostly inhibitors; actives 0.006% (n = 340,000); AID 504937; note: potency is the fitted concentration of half-maximal effect
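qHTS format. ASM enzyme prepared from human placenta hydrolyses the fluorogenic substrate HMU-PC0 (9 uM final) over 60 min at 37 °C after a 10 min compound preincubation.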
Mito fusion yeast – inhibitors of mitochondrial division or activators of mitochondrial fusion; S. cerevisiae fusion-defective mutant growth rescue, CellTiterGlo 48 h; Potency, µM (highest dose often 46.1 µM), for the others: top-dose growth rescue (activation), most hits filed as activators; actives 0.23% (n = 320,000); note: potency is the fitted concentration of half-maximal effect; % of control where 0% means no effect; nearly all actives have a fitted effect of over 45% in size
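Temperature-sensitive fusion-defective S. cerevisiae (e.g. fzo1-1, mgm1-5) were grown with compound in YPEG medium (3% ethanol, 3% glycerol) for 48 hours at 37C. Growth rescue was measured as viability by CellTiterGlo luminescence after 10 minutes at ambient.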
* = called active by the depositor; i = inactive; ? = inconclusive; . = not tested or not shown; ! = a repeat was not active; [ ] = remark or other dose. Unless noted, calls come from the whole dose curve; as a rule, active = well fitted curve in the direction sought with a large enough effect; inconclusive = small, poorly fitted or top-dose-only effect, or another doubt; inactive = no such curve, though single readings can be large; an effect the other way counts as inactive or inconclusive.

SMILES	IDH1 R132H inh	RGS4 inh	ClpP mod	LDHA inh	ASM inhibitor	Mito fusion yeast
CN(CC(=O)Nc1ccc(Cl)cc1)C(=O)CCc1nc2sc3c(c2c(=O)[nH]1)CCCC3	1.1%	-18.6%	31.6µM*	-10.3	-0.6%	-1.7%
O=S(=O)(O)Sc1ccccc1	2.3%	.	-2.5%	-0.9	.	.
COC(=O)Cc1ccc2sc(-c3ccccc3)nc2c1	3.7%	-12.5%	28.2µM*	-6.0	6.8%	0.0%
CCC(=O)Nc1ccc(-c2cc(-c3ccccc3)nc(-c3ccc(NC(=O)CC)cc3)n2)cc1	11.9%	-14.3%[56.9 µM]	?	-1.7	5.1%	-1.2%
Cc1cccc(C)c1OCCOCCN1CCN(C)CC1	-3.9%	14.7%	0.0%	-42.9*!	2.2%	0.0%
CN1CCN(c2nc3cc(C(F)(F)F)ccc3n3cccc23)CC1	-2.7%	11.0%[56.9 µM]	-19.6%	-4.6	-16.1%	18.4µM*
COc1ccc(-c2cc([C@H]3[C@H]4C=CC[C@@H](C)[C@@H]4C(=O)N3Cc3ccccc3)ccc2F)cc1OC	5.1%	3.0%	31.6µM*	-12.6	-9.6%	11.8%
CCC(C)Sc1ccc(-c2nc3ccc(C)cn3c2NC2CCCCC2)cc1 (stereo not drawn)	-10.5%	-2.4%	4.1%	0.7	i	-6.0%
COc1cc(-c2csc(NC3CC3)n2)ccc1OC(F)F	.	.	.	-13.1	.	.
COc1ccc(-c2ccc(C(=O)Nc3cccc(N(C)C)c3)c3occc23)c(C)c1	.	.	28.2µM*	-3.5	.	.
COC(=O)C1C(=O)C=C(N)CC1c1ccco1 (stereo not drawn)	.	.	.	33.8	.	.
CN1CCCCCC1=Nc1ccc([N+](=O)[O-])cc1	3.0%	4.7%	11.2µM*	-3.8	2.0%	.
O=C(NCc1cnc2ccccn12)C1CCC(=O)N(Cc2ccccc2F)C1 (stereo not drawn)	4.9%	-50.6%	31.6µM*	-3.3	1.2%	-0.3%
O=C(c1cccn2c(=O)c3ccc(Cl)cc3nc12)N1CCN(Cc2ccc3c(c2)OCO3)CC1	-0.3%	-19.6%	22.4µM*	0.1	323.5%	1.7%
Cc1ccc2nc(SCC(=O)OCc3ccccc3)nc(=O)n2c1	7.4%	31.7%	28.2µM*	3.9	7.8%	6.8%
O=C(COC(=O)c1ccccc1NCCO)NCC1CCCCC1	0.0%	19.7%	4.3%	-5.8	i	-1.3%
Cc1ccc(NC(=O)C2=C(N3CCOCC3)c3ccccc3S2(=O)=O)cc1	.	.	.	1.3	.	.
COc1cccc(-c2nc(N3CCCCCC3)c3ccccc3n2)c1O	.	.	.	7.4	.	.
Cc1cccc(NC(=O)COC(=O)Cc2cccs2)c1C	-4.2%	-9.4%	25.1µM*	-2.7	-1.5%	-3.2%
CCc1ccc2nc(NC(=O)CCCc3cccs3)sc2c1	3.9%	-19.7%	12.6µM*	-0.8	-6.7%	-5.3%
CCOCCCNC(=O)CSCc1nc(-c2ccc(C)cc2)oc1C	.	.	.	-34.2*	.	.
Cc1c(Cl)cccc1NC(=S)N1CCN(C(=O)C2CCCO2)CC1 (stereo not drawn)	2.6%	-6.6%	28.2µM*	-6.4	-2.1%	-3.9%
CCOc1ccc(NC(=O)Cn2c(C)cc3ccccc32)cc1	.	.	.	0.9	.	.
COc1ccc(OC)c(-n2c(C)ccc2-c2ccc(S(C)(=O)=O)cc2)c1	14.4%	?	28.2µM*	8.4	39.0%	2.3%
COc1ccc(CC(=O)N/N=C(\C)c2cccc(NC(=O)C3CC3)c2)cc1	-8.1%	18.7%	-1.3%	-0.6	-6.2%	-0.9%
SMILES	IDH1 R132H inh	RGS4 inh	ClpP mod	LDHA inh	ASM inhibitor	Mito fusion yeast
COc1ccc(OCCCC(=O)Nc2ccc3c(C)cc(=O)oc3c2)cc1	.	.	.	6.3	.	.
CC(C)CCOc1ccc(-c2c(=O)n(OCc3ccc([N+](=O)[O-])cc3)c3ccccc3[n+]2[O-])cc1	1.8%	-12.5%	2.0%	-2.5	21.9%	1.5%
CCCn1c(N)c(N(CCOC)C(=O)c2cccc(S(=O)(=O)N3CCCc4ccccc43)c2)c(=O)[nH]c1=O	2.9%	-5.5%	31.6µM*	-3.8	3.8%	5.1%
CCCCNC(=O)Cc1c(O)c2ccccc2[nH]c1=O	14.8%	15.2%	20µM*	-3.5	-0.2%	2.4%
CCC(C)NC(=O)CCc1c(C)nc2c(c(OC)nn2C)c1C (stereo not drawn)	.	.	.	-4.4	.	.
CCc1ccc(CNC(=O)c2ccc(-c3nc(CS(=O)(=O)c4ccccc4)c(C)o3)cc2)cc1	-1.5%	11.1%	?	2.2	.	.
CCC(=O)Oc1ccc2c(C)cc(=O)oc2c1C	11.5%	-8.4%	52.0%	-0.3	i	2.1%
CC(C)(S)C(N)C(=O)O (stereo not drawn)	.	.	.	0.2	.	.
COc1cc2c(cc1NC(=O)c1cc(-c3cccnc3)nc3ccc(C)cc13)oc1ccccc12	-5.4%	30.4%	20µM*	4.5	-12.4%	0.9%
O=c1c2[nH]c3ccc(Br)cc3c2ncn1Cc1ccncc1	-0.8%	-0.7%	.	-2.8	5.0%	2.7%
O=C(CCc1ncc(-c2ccc(Cl)cc2)o1)Nc1ccc(F)cc1Cl	.	.	.	-17.7	.	.
CCC(=O)Nc1cccc(C(=O)/C=C/c2ccccc2)c1	1.2%	-52.6%	15.8µM*	-5.8	-0.5%	9.2%
N#Cc1c(C#N)c(-c2ccccc2)n(-c2ccccc2)c1N	-0.4%	-5.6%	28.2µM*	-3.0	-19.0%	-1.2%
COc1ccc(-c2cc(C(F)(F)F)nc(SCC(=O)NCc3cccs3)n2)cc1	3.9%	-2.1%	35.5µM*	-5.8	1.1%	0.3%
CCC(=O)NCCNc1nc2cc(C)c(C)cc2cc1C#N	15.7%	-1.5%	12.6µM*	-2.9	i	-0.6%
CN1C(=O)c2cccc3c(Br)ccc(c23)C1=O	3.4%	-20.0%	0.9%	5.1	-2.4%	.
O=C(Cn1c(=O)n(Cc2ccc(C(=O)NCc3ccc4c(c3)OCO4)cc2)c(=O)c2ccccc21)Nc1ccccc1F	2.3%	-37.3%	4.1%	-3.2	.	.
CCOC(=O)c1ccc(S(=O)(=O)NCC(c2ccc(N(C)C)cc2)c2c[nH]c3ccccc23)cc1 (stereo not drawn)	2.9%	-27.6%	25.1µM*	2.2	-2.5%	12.4%
COc1ccc(NC(=O)c2cc(Cl)ccc2Cl)c([N+](=O)[O-])c1	1.4%	-28.2%	28.2µM*	-6.0	0.2%	2.3%
O=C(Nc1ccc(Cl)c(S(=O)(=O)N2CCCCC2)c1)C1=COCCO1	-1.0%	-19.4%	14.1µM*	-3.7	-1.9%	17.4%
O=C(Nc1nc(-c2ccccc2Cl)cs1)c1ccc(Cl)c(N2CCCC2=O)c1	.	.	.	11.3	.	.
CC(C)(C)c1ccccc1OCCCCCn1ccnc1	15.3%	-52.3%	.	-19.4	-3.0%	-1.1%
COc1ccc(N2C(=O)c3ccccc3NC2c2ccc(OC)c(CSc3ccccn3)c2)cc1 (stereo not drawn)	-10.9%	10.1%	25.1µM*	-3.8	159.5%	0.5%
COc1ccc(NS(=O)(=O)c2cccc(C(=O)NCC(c3ccc(OC)cc3)N3CCCC3)c2)cc1 (stereo not drawn)	-7.7%	13.5%	28.2µM*	-7.4	0.1%	5.7%
